Measured values published in paper PMC7862700, “An all-to-all approach to the identification of sequence-specific readers for epigenetic DNA modifications on cytosine”.

Tests used:
Experiment in all cases: DAPPL (digital affinity profiling via proximity ligation, sequencing); 10 mM Tris-HCl pH 7.5, 50 mM NaCl, 1 mM DTT, 4% glycerol, room temperature, 30 min; GST-TFs on glutathione beads, 16-mer random dsDNA library, 0.1% formaldehyde crosslink after washing; high values mean tight binding
FLI1 = biological target: T1, FLI1 (Homo sapiens, UniProt Q01543 1-452); details: protein: recombinant; tags: N-terminal GST; dsDNA, one strand shown
T1 sequence: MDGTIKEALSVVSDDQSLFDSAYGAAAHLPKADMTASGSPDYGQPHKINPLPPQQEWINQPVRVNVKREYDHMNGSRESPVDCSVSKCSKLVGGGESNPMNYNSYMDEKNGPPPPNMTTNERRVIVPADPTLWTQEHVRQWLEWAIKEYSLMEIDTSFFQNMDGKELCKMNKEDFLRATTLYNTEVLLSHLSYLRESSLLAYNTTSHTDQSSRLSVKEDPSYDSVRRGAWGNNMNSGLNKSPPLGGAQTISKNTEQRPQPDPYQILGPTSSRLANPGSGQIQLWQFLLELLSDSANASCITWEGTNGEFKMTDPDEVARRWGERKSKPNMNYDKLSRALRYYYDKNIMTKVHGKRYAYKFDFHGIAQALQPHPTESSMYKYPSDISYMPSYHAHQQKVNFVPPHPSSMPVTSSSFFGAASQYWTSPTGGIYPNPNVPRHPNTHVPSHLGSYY
In short: (§1)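 After expression in yeast as GST fusions, human transcription factors were bound to glutathione beads, DNA-barcoded and mixed with a tag-only sample. The pools were incubated with 200 nmole of a 16-mer random double-stranded DNA library in Tris/NaCl/DTT/glycerol buffer (30 min, room temperature), washed and crosslinked with 0.1% formaldehyde. Proximity ligation with BsaI/T4 ligase ran for 1 h at 37 °C, before PCR amplification and sequencing on an Illumina NextSeq500. Binding signal is a hexamer's read frequency for a factor divided by its frequency for the tag-only sample.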

ELK1 = biological target: T2, ELK1 (Homo sapiens, UniProt P19419 1-428); details: protein: recombinant; tags: N-terminal GST; dsDNA, one strand shown
T2 sequence: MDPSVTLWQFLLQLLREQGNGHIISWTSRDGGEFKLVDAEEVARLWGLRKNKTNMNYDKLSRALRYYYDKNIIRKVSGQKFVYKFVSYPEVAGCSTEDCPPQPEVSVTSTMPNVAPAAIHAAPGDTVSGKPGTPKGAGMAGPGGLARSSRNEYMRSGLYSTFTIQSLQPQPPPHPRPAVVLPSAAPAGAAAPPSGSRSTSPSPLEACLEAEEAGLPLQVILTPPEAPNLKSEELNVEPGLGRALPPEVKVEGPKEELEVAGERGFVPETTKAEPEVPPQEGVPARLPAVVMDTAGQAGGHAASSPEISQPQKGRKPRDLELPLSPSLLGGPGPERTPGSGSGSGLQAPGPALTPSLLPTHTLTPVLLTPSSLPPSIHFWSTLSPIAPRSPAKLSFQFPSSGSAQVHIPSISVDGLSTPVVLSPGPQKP
In short: as §1

GABPA = biological target: T3, GABPA (Homo sapiens, UniProt Q06546 1-454); details: protein: recombinant; tags: N-terminal GST; dsDNA, one strand shown
T3 sequence: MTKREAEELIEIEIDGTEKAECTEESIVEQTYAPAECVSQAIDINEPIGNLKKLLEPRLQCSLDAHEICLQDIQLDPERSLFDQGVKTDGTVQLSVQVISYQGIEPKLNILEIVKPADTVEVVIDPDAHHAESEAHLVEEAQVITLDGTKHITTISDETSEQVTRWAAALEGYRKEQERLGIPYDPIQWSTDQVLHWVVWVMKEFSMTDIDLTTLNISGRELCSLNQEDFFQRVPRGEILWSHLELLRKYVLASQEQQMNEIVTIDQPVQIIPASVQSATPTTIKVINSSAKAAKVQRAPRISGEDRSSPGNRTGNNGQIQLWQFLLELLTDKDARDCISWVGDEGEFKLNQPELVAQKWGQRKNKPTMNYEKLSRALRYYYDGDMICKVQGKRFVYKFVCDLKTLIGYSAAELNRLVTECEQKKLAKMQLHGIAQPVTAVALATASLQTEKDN
In short: as §1

ERG = biological target: T4, ERG (Homo sapiens, UniProt P11308 1-479); details: protein: recombinant; tags: N-terminal GST; dsDNA, one strand shown
T4 sequence: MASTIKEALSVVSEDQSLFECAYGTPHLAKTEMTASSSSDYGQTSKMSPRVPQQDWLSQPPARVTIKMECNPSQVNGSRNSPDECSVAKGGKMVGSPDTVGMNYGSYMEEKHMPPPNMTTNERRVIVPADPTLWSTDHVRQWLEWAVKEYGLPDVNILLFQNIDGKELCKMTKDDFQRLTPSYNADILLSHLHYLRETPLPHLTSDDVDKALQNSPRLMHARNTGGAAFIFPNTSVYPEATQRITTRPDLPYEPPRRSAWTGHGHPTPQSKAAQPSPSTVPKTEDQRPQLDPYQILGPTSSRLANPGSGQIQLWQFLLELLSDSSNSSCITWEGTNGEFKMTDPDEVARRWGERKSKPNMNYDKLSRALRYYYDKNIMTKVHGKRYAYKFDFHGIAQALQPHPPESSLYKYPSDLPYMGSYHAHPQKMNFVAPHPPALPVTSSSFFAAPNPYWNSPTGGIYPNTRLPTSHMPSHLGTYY
In short: as §1

ELF1 = ELF1 (Homo sapiens, UniProt P32519 1-619); details: protein: recombinant; tags: N-terminal GST; dsDNA, one strand shown
In short: as §1

EHF = biological target: T5, EHF (Homo sapiens, UniProt Q9NZC4 1-300); details: protein: recombinant; tags: N-terminal GST; dsDNA, one strand shown
T5 sequence: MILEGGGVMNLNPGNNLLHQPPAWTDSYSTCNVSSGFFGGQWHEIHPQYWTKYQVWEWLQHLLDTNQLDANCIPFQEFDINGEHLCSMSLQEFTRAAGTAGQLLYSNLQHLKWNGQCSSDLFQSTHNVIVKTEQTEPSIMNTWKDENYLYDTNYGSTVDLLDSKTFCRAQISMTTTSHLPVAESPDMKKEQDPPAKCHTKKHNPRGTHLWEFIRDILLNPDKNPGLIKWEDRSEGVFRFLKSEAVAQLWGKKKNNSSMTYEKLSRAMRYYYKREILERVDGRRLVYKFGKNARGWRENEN
In short: as §1

SPI1 = SPI1 (Homo sapiens, UniProt P17947 1-270); details: protein: recombinant; tags: N-terminal GST; dsDNA, one strand shown
In short: as §1

SPIB = SPIB (Homo sapiens, UniProt Q01892 1-262); details: protein: recombinant; tags: N-terminal GST; dsDNA, one strand shown
In short: as §1

ELK3 = biological target: T6, ELK3 (Homo sapiens, UniProt P41970 1-407); details: protein: recombinant; tags: N-terminal GST; dsDNA, one strand shown
T6 sequence: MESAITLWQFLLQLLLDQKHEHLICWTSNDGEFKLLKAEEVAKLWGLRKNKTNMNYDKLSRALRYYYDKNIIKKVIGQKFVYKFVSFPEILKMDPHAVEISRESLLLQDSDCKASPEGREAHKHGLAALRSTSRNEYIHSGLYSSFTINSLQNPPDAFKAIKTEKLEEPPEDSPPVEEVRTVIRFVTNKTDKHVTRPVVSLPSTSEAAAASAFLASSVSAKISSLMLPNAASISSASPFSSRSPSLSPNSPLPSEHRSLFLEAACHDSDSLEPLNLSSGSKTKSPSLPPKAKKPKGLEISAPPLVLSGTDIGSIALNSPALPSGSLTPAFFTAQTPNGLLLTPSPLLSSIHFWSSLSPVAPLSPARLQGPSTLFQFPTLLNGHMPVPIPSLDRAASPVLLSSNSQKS
In short: as §1

FEV = biological target: T7, FEV (Homo sapiens, UniProt Q99581 1-238); details: protein: recombinant; tags: N-terminal GST; dsDNA, one strand shown
T7 sequence: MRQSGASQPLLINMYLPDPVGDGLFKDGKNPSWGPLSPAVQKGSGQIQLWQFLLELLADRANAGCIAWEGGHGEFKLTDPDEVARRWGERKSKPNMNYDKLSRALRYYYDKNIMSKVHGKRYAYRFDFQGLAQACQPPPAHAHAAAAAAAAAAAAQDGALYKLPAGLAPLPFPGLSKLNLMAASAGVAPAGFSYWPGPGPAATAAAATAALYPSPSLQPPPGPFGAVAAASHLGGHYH
In short: as §1

ETV5 = ETV5 (Homo sapiens, UniProt P41161 1-510); details: protein: recombinant; tags: N-terminal GST; dsDNA, one strand shown
In short: as §1

HSF1 = HSF1 (Homo sapiens, UniProt Q00613 1-529); details: protein: recombinant; tags: N-terminal GST; chain copies: 3; dsDNA, one strand shown
In short: as §1

SPIC = biological target: T8, SPIC (Homo sapiens, UniProt Q8N5J4 1-248); details: protein: recombinant; tags: N-terminal GST; dsDNA, one strand shown
T8 sequence: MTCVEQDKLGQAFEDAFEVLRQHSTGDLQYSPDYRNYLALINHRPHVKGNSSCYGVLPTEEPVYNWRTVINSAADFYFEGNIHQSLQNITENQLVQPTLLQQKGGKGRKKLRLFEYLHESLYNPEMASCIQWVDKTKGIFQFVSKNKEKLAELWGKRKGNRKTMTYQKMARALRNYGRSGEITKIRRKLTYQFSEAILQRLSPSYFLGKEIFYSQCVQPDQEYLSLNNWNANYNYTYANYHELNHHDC
In short: as §1

ELF4 = ELF4 (Homo sapiens, UniProt Q99607 1-663); details: protein: recombinant; tags: N-terminal GST; dsDNA, one strand shown
In short: as §1

ELK4 = biological target: T9, ELK4 (Homo sapiens, UniProt P28324-2 1-405); details: protein: recombinant; tags: N-terminal GST; dsDNA, one strand shown
T9 sequence: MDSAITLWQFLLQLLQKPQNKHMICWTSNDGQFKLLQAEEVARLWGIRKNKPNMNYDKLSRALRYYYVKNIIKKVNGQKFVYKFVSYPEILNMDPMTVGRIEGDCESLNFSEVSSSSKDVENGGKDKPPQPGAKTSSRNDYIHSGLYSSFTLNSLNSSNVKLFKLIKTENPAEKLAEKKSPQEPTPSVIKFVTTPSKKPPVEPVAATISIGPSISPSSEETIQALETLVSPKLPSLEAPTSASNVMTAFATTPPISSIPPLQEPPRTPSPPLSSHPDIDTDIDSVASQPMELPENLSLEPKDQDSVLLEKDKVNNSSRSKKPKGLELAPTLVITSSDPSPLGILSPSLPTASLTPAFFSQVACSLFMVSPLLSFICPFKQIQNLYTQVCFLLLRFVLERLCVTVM
In short: as §1

ETV2 = biological target: T10, ETV2 (Homo sapiens, UniProt O00321 1-342); details: protein: recombinant; tags: N-terminal GST; dsDNA, one strand shown
T10 sequence: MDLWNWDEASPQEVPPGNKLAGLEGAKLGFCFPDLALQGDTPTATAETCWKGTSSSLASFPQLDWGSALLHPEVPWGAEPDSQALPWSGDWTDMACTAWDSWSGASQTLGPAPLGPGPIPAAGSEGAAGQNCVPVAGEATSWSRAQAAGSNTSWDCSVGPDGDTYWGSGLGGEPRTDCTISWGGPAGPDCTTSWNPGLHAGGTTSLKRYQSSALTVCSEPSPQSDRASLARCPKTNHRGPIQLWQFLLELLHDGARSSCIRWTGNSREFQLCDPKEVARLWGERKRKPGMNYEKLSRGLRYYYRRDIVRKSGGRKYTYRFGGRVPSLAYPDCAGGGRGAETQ
In short: as §1

ELF3 = biological target: T11, ELF3 (Homo sapiens, UniProt P78545 1-371); details: protein: recombinant; tags: N-terminal GST; dsDNA, one strand shown
T11 sequence: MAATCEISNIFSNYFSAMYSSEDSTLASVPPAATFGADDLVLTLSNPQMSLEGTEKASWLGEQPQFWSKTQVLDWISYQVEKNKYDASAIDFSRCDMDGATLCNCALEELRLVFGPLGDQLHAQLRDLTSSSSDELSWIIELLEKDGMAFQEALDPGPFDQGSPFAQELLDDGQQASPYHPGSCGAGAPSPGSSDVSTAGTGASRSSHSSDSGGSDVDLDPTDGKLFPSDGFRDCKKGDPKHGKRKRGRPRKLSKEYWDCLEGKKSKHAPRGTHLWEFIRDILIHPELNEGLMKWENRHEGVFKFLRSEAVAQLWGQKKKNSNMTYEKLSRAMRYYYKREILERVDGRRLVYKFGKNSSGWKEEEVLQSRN
In short: as §1

CRX = CRX (Homo sapiens, UniProt O43186 1-299); details: protein: recombinant; tags: N-terminal GST; dsDNA, one strand shown
In short: as §1

ETV1 = ETV1 (Homo sapiens, UniProt P50549 1-477); details: protein: recombinant; tags: N-terminal GST; dsDNA, one strand shown
In short: as §1

Sequence of SPIB (Q01892 whole entry): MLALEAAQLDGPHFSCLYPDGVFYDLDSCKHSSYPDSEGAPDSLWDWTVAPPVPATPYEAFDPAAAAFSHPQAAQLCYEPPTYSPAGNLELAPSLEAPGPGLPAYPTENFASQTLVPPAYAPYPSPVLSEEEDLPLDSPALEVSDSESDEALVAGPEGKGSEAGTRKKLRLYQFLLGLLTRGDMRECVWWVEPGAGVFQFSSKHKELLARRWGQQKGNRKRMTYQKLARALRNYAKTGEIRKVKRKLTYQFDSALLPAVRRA
Sequence of ETV1 (P50549 whole entry): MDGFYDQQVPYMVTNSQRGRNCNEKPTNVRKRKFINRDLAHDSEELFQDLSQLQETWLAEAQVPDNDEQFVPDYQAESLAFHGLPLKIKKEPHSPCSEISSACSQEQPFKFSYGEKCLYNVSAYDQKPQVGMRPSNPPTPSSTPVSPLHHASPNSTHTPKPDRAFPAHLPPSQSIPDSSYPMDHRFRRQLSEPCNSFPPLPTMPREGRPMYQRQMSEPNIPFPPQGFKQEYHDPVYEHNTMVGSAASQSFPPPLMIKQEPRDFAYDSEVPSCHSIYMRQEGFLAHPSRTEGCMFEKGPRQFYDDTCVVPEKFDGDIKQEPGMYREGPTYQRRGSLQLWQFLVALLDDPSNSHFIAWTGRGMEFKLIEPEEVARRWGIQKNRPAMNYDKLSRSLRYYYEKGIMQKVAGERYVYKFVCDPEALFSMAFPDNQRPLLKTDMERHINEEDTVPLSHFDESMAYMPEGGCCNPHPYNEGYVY
Sequence of CRX (O43186 whole entry): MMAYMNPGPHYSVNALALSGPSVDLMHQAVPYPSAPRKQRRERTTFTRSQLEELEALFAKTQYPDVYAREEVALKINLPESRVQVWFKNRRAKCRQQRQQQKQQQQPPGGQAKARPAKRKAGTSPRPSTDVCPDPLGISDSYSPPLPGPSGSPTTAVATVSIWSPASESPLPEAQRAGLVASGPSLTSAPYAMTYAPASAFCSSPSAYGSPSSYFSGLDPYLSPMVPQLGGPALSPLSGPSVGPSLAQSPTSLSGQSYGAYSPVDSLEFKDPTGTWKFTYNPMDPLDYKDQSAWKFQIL
Sequence of ELF1 (P32519 whole entry): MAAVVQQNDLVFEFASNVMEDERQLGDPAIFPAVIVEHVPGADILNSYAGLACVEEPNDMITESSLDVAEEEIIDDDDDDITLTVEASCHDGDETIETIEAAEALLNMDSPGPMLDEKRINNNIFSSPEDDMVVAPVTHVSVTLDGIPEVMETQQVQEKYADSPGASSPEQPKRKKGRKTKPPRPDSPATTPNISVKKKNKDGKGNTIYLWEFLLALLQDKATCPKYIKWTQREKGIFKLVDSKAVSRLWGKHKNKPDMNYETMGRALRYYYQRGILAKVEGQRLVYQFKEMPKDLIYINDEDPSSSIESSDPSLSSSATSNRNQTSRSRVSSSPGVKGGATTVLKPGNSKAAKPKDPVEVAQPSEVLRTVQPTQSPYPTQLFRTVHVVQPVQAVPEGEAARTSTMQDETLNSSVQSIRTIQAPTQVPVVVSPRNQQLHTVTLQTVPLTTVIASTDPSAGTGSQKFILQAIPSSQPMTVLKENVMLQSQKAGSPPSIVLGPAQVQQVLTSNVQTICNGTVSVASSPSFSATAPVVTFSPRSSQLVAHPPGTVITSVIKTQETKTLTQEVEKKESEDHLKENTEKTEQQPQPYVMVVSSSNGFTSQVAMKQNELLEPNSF
Sequence of ETV5 (P41161 whole entry): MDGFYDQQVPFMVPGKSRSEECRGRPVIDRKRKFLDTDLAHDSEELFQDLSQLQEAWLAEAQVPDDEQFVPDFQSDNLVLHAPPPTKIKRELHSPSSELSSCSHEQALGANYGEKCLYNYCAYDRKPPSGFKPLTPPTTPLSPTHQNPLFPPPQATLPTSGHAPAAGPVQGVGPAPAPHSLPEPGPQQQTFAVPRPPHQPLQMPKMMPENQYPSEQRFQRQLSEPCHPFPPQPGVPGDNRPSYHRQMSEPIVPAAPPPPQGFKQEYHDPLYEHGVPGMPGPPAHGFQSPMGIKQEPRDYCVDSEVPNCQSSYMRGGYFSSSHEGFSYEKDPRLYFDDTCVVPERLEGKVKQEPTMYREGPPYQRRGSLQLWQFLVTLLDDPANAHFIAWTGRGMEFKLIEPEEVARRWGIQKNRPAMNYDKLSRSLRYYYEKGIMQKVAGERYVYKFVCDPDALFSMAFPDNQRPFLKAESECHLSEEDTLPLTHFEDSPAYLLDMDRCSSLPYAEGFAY
Sequence of ELF4 (Q99607 whole entry): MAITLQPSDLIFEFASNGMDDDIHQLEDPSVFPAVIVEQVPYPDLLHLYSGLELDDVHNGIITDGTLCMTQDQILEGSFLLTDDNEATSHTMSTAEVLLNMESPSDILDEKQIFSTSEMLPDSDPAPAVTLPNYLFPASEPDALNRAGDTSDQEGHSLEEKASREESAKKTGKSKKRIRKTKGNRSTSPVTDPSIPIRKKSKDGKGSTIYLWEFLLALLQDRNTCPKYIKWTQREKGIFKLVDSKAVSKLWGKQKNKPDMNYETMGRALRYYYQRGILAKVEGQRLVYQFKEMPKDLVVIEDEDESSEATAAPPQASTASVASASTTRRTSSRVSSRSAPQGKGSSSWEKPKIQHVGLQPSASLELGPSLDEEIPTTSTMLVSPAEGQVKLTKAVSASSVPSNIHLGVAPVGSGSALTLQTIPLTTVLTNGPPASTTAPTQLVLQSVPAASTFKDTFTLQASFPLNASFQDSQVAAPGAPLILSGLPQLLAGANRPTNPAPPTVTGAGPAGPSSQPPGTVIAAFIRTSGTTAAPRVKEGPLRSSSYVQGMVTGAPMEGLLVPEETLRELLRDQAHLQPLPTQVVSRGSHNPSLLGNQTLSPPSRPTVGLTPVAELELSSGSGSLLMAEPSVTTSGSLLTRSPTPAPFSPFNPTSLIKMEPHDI
Sequence of HSF1 (Q00613 whole entry): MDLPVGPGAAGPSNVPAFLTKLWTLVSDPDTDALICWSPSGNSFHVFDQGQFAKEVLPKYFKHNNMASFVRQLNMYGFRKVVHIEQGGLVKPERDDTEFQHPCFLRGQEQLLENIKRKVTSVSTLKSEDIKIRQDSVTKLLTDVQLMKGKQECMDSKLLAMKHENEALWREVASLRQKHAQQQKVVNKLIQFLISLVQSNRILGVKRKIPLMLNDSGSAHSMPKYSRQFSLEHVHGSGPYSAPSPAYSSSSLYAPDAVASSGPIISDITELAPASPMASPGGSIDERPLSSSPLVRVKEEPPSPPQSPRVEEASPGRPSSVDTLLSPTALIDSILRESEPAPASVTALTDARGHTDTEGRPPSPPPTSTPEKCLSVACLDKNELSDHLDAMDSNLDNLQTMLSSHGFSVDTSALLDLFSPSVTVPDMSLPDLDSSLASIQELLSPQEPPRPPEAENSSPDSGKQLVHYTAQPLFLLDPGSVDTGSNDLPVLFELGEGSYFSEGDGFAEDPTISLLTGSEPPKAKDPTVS

TGCTCA was tested, and the binding signal (FLI1) was 1.32 fold enrichment (6-mer frequency, TF over GST control), the binding signal (ELK1) was 1.28 fold enrichment (6-mer frequency, TF over GST control) and the binding signal (GABPA) was 1.34 fold enrichment (6-mer frequency, TF over GST control). For the same sequence, the binding signal (ERG) was 1.41 fold enrichment (6-mer frequency, TF over GST control), the binding signal (ELF1) was 1.41 fold enrichment (6-mer frequency, TF over GST control) and the binding signal (EHF) was 1.36 fold enrichment (6-mer frequency, TF over GST control). For the same sequence, the binding signal (SPI1) was 1.27 fold enrichment (6-mer frequency, TF over GST control), the binding signal (SPIB) was 1.35 fold enrichment (6-mer frequency, TF over GST control) and the binding signal (ELK3) was 1.19 fold enrichment (6-mer frequency, TF over GST control). The binding signal (FEV) was 1.39 fold enrichment (6-mer frequency, TF over GST control), the binding signal (ETV5) was 1.4 fold enrichment (6-mer frequency, TF over GST control) and the binding signal (HSF1) was 1.12 fold enrichment (6-mer frequency, TF over GST control). The binding signal (SPIC) was 1.65 fold enrichment (6-mer frequency, TF over GST control), the binding signal (ELF4) was 1.28 fold enrichment (6-mer frequency, TF over GST control) and the binding signal (ELK4) was 1.24 fold enrichment (6-mer frequency, TF over GST control). The binding signal (ETV2) was 1.42 fold enrichment (6-mer frequency, TF over GST control), the binding signal (ELF3) was 1.31 fold enrichment (6-mer frequency, TF over GST control) and the binding signal (CRX) was 1.28 fold enrichment (6-mer frequency, TF over GST control). For the same sequence, the binding signal (ETV1) was 1.34 fold enrichment (6-mer frequency, TF over GST control).
